Measurements from PubChem BioAssay AID602195 (The Scripps Research Institute Molecular Screening Center, 2012).
The whole screen tested about 1,600 compounds, of which about 430 (27%) were called active. These entries were drawn from the full list. A number with no mark means an inactive call. No stated cut-off is given here; in the data, active means inhibition above about 29%; inactive means the rest.

Each compound was assayed against Melanocortin receptor 4 (Homo sapiens) (UniProt P32245) (assay: blockers of MC4R cAMP signaling – cell-based, TR-FRET, confirmation (AID 602195;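 further: 0% = agonist stimulated wells alone and 100% = agonist stimulated wells plus saturating reference antagonist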)). Conditions: MC4R-expressing cells, MTII-stimulated cAMP, at 6.5 µM, stronger effect = higher value.
Sequence of Melanocortin receptor 4 (Homo sapiens) (P32245 whole entry, looked up): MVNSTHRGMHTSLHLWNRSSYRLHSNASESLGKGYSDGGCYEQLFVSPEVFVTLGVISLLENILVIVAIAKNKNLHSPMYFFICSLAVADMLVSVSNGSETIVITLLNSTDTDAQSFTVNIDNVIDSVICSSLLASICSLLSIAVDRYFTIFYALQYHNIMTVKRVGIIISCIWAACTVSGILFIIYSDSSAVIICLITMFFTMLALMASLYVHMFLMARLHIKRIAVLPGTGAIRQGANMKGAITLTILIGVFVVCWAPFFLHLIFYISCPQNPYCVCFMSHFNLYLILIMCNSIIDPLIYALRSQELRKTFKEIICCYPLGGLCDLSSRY
Work on `COc1ccc(Cl)cc1-c1cc(C(=O)Nc2cc(OC)c(OC)c(OC)c2)[nH]n1` yielded an inhibition of -21.1%.
`Cc1ccc(S(=O)(=O)N(C)CC(=O)OCC(=O)Nc2ccccc2)cc1` was tested, and the inhibition was 38.5% (active).
Compound `O=C(NC1=CC(=O)c2ccccc2C1=O)c1ccccc1` has an inhibition of 15.8%.
`O=C(Nc1nccs1)c1cc(S(=O)(=O)N2CCOCC2)c(Cl)cc1Cl` was tested, and the inhibition was 38.2% (active).
With `C=Cn1c(C(=O)O)ccc1-c1ccc(OC)cc1` the inhibition was -8.3%.
For `CCOC(=O)c1cc(C)nc(S(C)(=O)=O)c1C#N`, the inhibition was 29.6% (active).
`COc1ccc(-n2nc(C(=O)Nc3cc(OC)c(OC)c(OC)c3)c3ccccc3c2=O)c(OC)c1` gave an inhibition of 3.92%.
`O=C(NCCc1c[nH]c2ccccc12)c1cccc(Br)c1` showed an inhibition of 3.64%.
With `Cc1ccc(NS(=O)(=O)c2ccc(C)c(NC(=O)COc3ccc4ccccc4c3)c2)c(C)c1` the inhibition was 0.85%.
For `Cc1ccc(OCC(=O)Nc2ccc(NC(=O)c3cccs3)cc2)c(C)c1`, the inhibition was -16.5%.
`CCCCOC(=O)CNc1nnc(SCC(=O)OCC)[nH]c1=O` was tested, and the inhibition was 44.4% (active).
`CSc1nnc(NC(=O)c2nc(S(=O)(=O)Cc3ccc(C)cc3)ncc2Cl)s1` was tested, and the inhibition was 48.5% (active).
`CCN(CC(=O)NCCCN1CCOCC1)S(=O)(=O)c1cc(Cl)ccc1Cl` was tested, and the inhibition was -1%.
`CCOC(=O)c1c(NC(=O)CCl)sc(C(=O)N(CC)CC)c1C` was tested, and the inhibition was 44.7% (active).
`COC(=O)c1sc(-c2ccc(C(C)(C)C)cc2)cc1NC(=O)/C=C/C(=O)O` was tested, and the inhibition was -6.9%.
Compound `Cc1ccc(C(C(=O)NCC2CCCO2)N(C(=O)c2snc(C(N)=O)c2N)c2ccc(C(C)C)cc2)o1` (stereo not drawn) has an inhibition of 10.5%.
`CCOC(=O)CSc1nc(N2CCOCC2)c2c(c1C#N)CC(C(C)C)OC2` (stereo not drawn) was tested, and the inhibition was 8.67%.
In the case of `COc1ccc(CCNC(=O)c2cnc(Cl)c(Cl)c2)cc1`, the inhibition is reported as 35.6% (active).
For `CCOC(=O)C(C)n1cnc2sc(C)c(C)c2c1=O` (stereo not drawn), the inhibition was 5.44%.
In the case of `COc1ccc(CCNC(=O)COC(=O)c2cnc(Cl)c(Cl)c2)cc1`, the inhibition is reported as 36.7% (active).
`Cc1c(Cl)cccc1NC(=O)[C@@]1(CC(=O)O)CC(/C=C/c2ccccc2)=NO1` gave an inhibition of -4.9%.
For `N#Cc1c(-c2cccs2)nc(SCC(=O)c2ccc(Br)cc2)[nH]c1=O`, the inhibition was 19.2%.
Work on `Cc1ccc(CSc2nnc(-c3cnccn3)n2C)cc1` yielded an inhibition of 10.6%.
